ALOX12 inh: Primary qHTS assay for inhibitors of human arachidonate 12S-lipoxygenase (ALOX12): Round 2 | purified 12hLO, xylenol orange hydroperoxide absorbance | Potency, µM (series often up to 108 µM), for the others: top-dose activity change, negative = inhibition, actives largely listed as inhibitors | 580,000 compounds, 1.1% hits | AID 1671190, 2021
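Purified human 12hLO at 150 nM in 25 mM Hepes, 0.01% Triton X-100, pH 7.0, preincubated 15 min at room temperature with compound. Reaction started with 40 uM arachidonic acid, 30 min at room temperature. Hydroperoxide measured by Fe-xylenol orange, 573/405 nm absorbance ratio.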
RORgamma inh: qHTS for inhibitors of ROR gamma transcriptional activity. 310,000 compounds, 5.4% hits. Drosophila S2 Gal4-RORgamma UAS-luciferase reporter, 20 h. Potency, µM (doses to about 53.6 µM), for inactives: top-dose activity change, negative = inhibition, most hits filed as inhibitors. Nuclear receptor ROR-gamma (Mus musculus), P51450; note: nearly all actives have a fitted effect of over 60% in size
Target sequence (P51450 whole entry, looked up, the tested form may be a part): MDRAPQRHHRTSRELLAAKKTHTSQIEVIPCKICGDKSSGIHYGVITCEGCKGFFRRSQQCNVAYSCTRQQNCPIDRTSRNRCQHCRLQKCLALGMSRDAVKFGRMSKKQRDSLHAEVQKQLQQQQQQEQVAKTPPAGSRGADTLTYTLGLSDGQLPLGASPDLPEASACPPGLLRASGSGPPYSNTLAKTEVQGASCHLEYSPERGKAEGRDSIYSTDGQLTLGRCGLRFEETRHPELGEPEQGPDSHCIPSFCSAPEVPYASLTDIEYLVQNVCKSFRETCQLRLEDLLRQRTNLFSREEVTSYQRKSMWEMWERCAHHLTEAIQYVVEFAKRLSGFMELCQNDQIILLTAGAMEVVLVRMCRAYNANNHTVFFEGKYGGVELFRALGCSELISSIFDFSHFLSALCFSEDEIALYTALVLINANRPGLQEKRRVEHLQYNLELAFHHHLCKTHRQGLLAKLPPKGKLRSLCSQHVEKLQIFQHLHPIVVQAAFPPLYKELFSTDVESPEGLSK
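Schneider cells (Drosophila), stable Gal4 DBD–ROR gamma + UAS-luc; 1 hr cmpd preincubation; Cu2+ induction 700 uM final; 20 hr ambient; luminescence.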
DT40 TDP1 CPT: qHTS for Inhibitors of human tyrosyl-DNA phosphodiesterase 1 (TDP1): qHTS in cells in presence of CPT; Potency, µM (highest dose often 46.2 µM), for the others: at the top dose activity change, negative = growth inhibition, hits mostly inhibitors; chicken DT40 Tdp1-/-;hTDP1 cells + 20 nM CPT, ATP luminescence, 48 h; 420,000 compounds, 12% hits; note: nearly all actives have a fitted effect of over 55% in size
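Chicken DT40 Tdp1-/- cells complemented with human TDP1, 400 cells/well, exposed to compounds plus 20 nM camptothecin for at least 48 h at 37 C; viability read as ATP content by CellTiter-Glo luminescence.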
ELG1 repair inh: qHTS screen for small molecules that inhibit ELG1-dependent DNA repair in human embryonic kidney (HEK293T) cells expressing luciferase-tagged ELG1; HEK293T ELG1-luciferase reporter, luminescence, 16 h; DNA damage induced by 5-fluorouridine; Potency, µM (highest dose often 46.1 µM), inactives show at the top dose activity change, negative = inhibition, hits mostly inhibitors; 330,000 compounds, 2.3% hits; note: nearly all actives have a fitted effect of over 55% in size
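Overnight (16 hr) co-exposure of 2,000 cells/well to 5-fluorouridine and compound at 37 °C preceded detection. Luciferase was quantified via ONE-Glo luminescence; loss of signal denotes inhibition.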
Gal4-VP16 FLuc: VP16 counterscreen qHTS for inhibitors of ROR gamma transcriptional activity | Drosophila S2 Gal4-VP16 UAS-luciferase, luminescence, 20 h | Potency, µM (doses to about 53.6 µM), for the others: at the highest dose activity, negative = inhibition, hits mostly inhibitors | 310,000 compounds, 3.5% hits;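 note: Gal4-VP16 expression switched on by copper sulfate through the metallothionein promoter; nearly all actives have a fitted effect of over 50% in size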
TDP1 cell noCPT: qHTS for Inhibitors of human tyrosyl-DNA phosphodiesterase 1 (TDP1): qHTS in cells in absence of CPT; DT40 Tdp1-/- hTDP1 cells, no CPT, ATP luminescence, 48 h; Potency, µM (series often up to 46.2 µM), for the others: at the top dose activity change, negative = growth inhibition, usual class: inhibitors; 420,000 compounds, 15% hits; AID 686978, 2013; note: nearly all actives have a fitted effect of over 55% in size
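Readout: luminescence from CellTiter-Glo after 30 min in the dark at RT. Cells: DT40 Tdp1-/- with stable hTDP1, 400/well. Exposure: compounds alone, ≥48 hr, 37 °C.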
The depositor's hits bear a star; ! = not confirmed by another sample; [ ] = another dose, or the depositor's remark. Shown are actives, neighbours in structure and some others; about 15% of the full set was active somewhere. Calls come from the whole dose curve; as a rule, active = well fitted curve in the direction sought with a large enough effect; inconclusive = small, poorly fitted or top-dose-only effect, or another doubt; inactive = no such curve, though single readings can be large; an effect the other way counts as inactive or inconclusive. % is set by controls: 0 for no effect and ±100 for the full control effect; potency is the fitted concentration of half-maximal effect.

What do the screens show for `CCCS(=O)(=O)N1CCC2(CC1)CN(C(C)=O)CC2COC` (configuration not stated)?
ALOX12 inh: 18.9%

How did O=C(N/N=C/c1ccccc1O)NC12CC3CC(CC(C3)C1)C2 do in these assays?
ALOX12 inh: -1.8%; RORgamma inh: inconclusive; DT40 TDP1 CPT: inconclusive; ELG1 repair inh: inconclusive; Gal4-VP16 FLuc: 15.8µM*; TDP1 cell noCPT: inconclusive

What do the screens show for `Nc1nc(-c2ccc(Cl)cc2)nn1C(=O)c1ccc(Cl)cc1`?
ALOX12 inh: 0.0%

What do the screens show for `Cc1ccc(NC(=S)NNC(=S)Nc2ccc(C)cc2C)cc1`?
ALOX12 inh: 35.5µM*; RORgamma inh: -41.8%; DT40 TDP1 CPT: 3.66µM*; ELG1 repair inh: -19.1%; Gal4-VP16 FLuc: -11.8%; TDP1 cell noCPT: 5.17µM*

How did CCCNC(=O)C1(C)CCCN(C(=O)C2(c3ccc(Cl)cc3)CCCC2)C1 (configuration not stated) do in these assays?
ALOX12 inh: -4.2%; DT40 TDP1 CPT: inconclusive; TDP1 cell noCPT: 20.6µM*

Results for COCCN1CN(S(=O)(=O)c2ccccc2)c2nc3ccccc3nc21 ?
ALOX12 inh: inconclusive; RORgamma inh: 0.0%; DT40 TDP1 CPT: -15.8%; ELG1 repair inh: 23.3%; Gal4-VP16 FLuc: -7.9%; TDP1 cell noCPT: -26.5%

How did Cc1csc(NC(=O)CSc2nnc(-c3ccc(S(=O)(=O)N4CCCC4)cc3)o2)n1 do in these assays?
ALOX12 inh: 10.4%; RORgamma inh: 12.6µM*; DT40 TDP1 CPT: 8.0%; ELG1 repair inh: -19.2%; Gal4-VP16 FLuc: -28.0%; TDP1 cell noCPT: inconclusive

Results for Cc1cc(N2CCN(c3ccccn3)CC2)n2cc(-c3ccccc3)nc2n1 ?
ALOX12 inh: inconclusive; RORgamma inh: 35.5%; DT40 TDP1 CPT: 20.6µM*; ELG1 repair inh: inconclusive; Gal4-VP16 FLuc: 14.8%; TDP1 cell noCPT: 18.4µM*

Results for O=C1CCN(CCc2ccccc2)CCN1[C@H](CSc1ccc(Br)cc1)c1ccccc1 ?
ALOX12 inh: inconclusive; RORgamma inh: 37.0%; DT40 TDP1 CPT: inconclusive; ELG1 repair inh: 13.8%; Gal4-VP16 FLuc: 12.4%; TDP1 cell noCPT: 18.4µM*

What do the screens show for `COCCCNC(=O)c1oc2c(c1C)-c1nn(Cc3ccc(Cl)cc3)cc1CC2`?
ALOX12 inh: inconclusive; DT40 TDP1 CPT: 23.1µM*; TDP1 cell noCPT: 18.4µM*

How did Cc1ccc2nc(N(CCCN(C)C)C(=O)c3cc(-c4cccs4)nc4ccccc34)sc2c1 do in these assays?
ALOX12 inh: -77.6%; RORgamma inh: 14.1µM*; DT40 TDP1 CPT: 16.4µM*; ELG1 repair inh: -22.7%; Gal4-VP16 FLuc: inconclusive; TDP1 cell noCPT: inconclusive

Results for O=S(=O)(NCCCn1ccc2ccccc21)c1ccc(F)c(F)c1 ?
ALOX12 inh: 58.0%

What do the screens show for `Cc1cc(C)cc(OCC(=O)N2CCC(c3nc4ccccc4o3)CC2)c1`?
ALOX12 inh: -21.2%; DT40 TDP1 CPT: inconclusive; TDP1 cell noCPT: 16.4µM*

What do the screens show for `CC[N+](C)(CC)CCCOC(=O)C1(c2ccccc2)CCCC1`?
ALOX12 inh: 20µM*

What do the screens show for `Cc1cc(C(=O)Nc2c(F)cc(F)cc2Br)c(C)o1`?
ALOX12 inh: -23.0%; RORgamma inh: inconclusive; DT40 TDP1 CPT: inconclusive; ELG1 repair inh: 3.2%; Gal4-VP16 FLuc: 10µM*; TDP1 cell noCPT: inconclusive

How did OCCCNc1ncnc2sc3c(c12)CCN(Cc1ccccc1)C3 do in these assays?
ALOX12 inh: 56.9%; RORgamma inh: 8.7%; DT40 TDP1 CPT: inconclusive; ELG1 repair inh: inconclusive; Gal4-VP16 FLuc: 3.1%; TDP1 cell noCPT: 18.4µM*

How did Cc1cc(=O)c(C(=O)Nc2nnc(C(C)C)s2)nn1-c1ccc(Cl)cc1 do in these assays?
ALOX12 inh: -5.1%

What do the screens show for `COc1ccc(F)cc1NC(=O)C1CCN(c2nc(-c3ccc(OC)c(OC)c3)no2)CC1`?
ALOX12 inh: -20.6%; DT40 TDP1 CPT: 4.61µM*; TDP1 cell noCPT: 16.4µM*

Results for O=C(NCc1cccnc1)c1ccc(NC(=O)c2cccc([N+](=O)[O-])c2)cc1 ?
ALOX12 inh: 4.9%; RORgamma inh: 36.8%; DT40 TDP1 CPT: 14.6µM*; ELG1 repair inh: -10.6%; Gal4-VP16 FLuc: 1.1%; TDP1 cell noCPT: -82.3%

How did Cc1ccc(-c2onc(C)c2C)cc1S(=O)(=O)N1CCc2ccccc21 do in these assays?
ALOX12 inh: 3.8%; DT40 TDP1 CPT: 13µM*; TDP1 cell noCPT: 23.1µM*

Results for COc1ccc(/C=C2/SC(=O)N(CCC(=O)Nc3ccc(C)cc3)C2=O)cc1OC ?
ALOX12 inh: 1.1%; RORgamma inh: -26.0%; ELG1 repair inh: 22.2%; Gal4-VP16 FLuc: -20.6%

What do the screens show for `CCOc1ccccc1CN1CC[C@H](c2n[nH]c(C)n2)[C@H](NC(=O)C2CC2)C1`?
ALOX12 inh: 87.7%

Results for FC(F)(F)c1ccccc1-c1nc(-c2ccncc2)no1 ?
ALOX12 inh: 20.0%; RORgamma inh: 28.7%; DT40 TDP1 CPT: -9.9%; ELG1 repair inh: inconclusive; Gal4-VP16 FLuc: 2.9%; TDP1 cell noCPT: -23.4%

Screening data (PubChem)
